From PubChem BioAssay AID504840 (Johns Hopkins Ion Channel Center, 2011)
The campaign covered roughly 1,500 compounds. About 890 (59%) were called active.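 How the source made its calls: active means inhibition of the choline-evoked signal at any tested dose together with a fitted dose-response curve; inactive means no inhibition at any dose or no curve.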 So high a share suggests a set chosen from earlier hits. Only a sample is shown. Results with a measured potency or affinity are listed apart.

These compounds were tested against High affinity choline transporter 1 (Homo sapiens) (UniProt Q9GZV3) (assay: CHT inhibitors, dose response, cell-based, 5-point CRC, membrane potential dye (AID 504840;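 further: 0% = buffer-only response and 100% = EC90 choline response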)). Conditions: HEK293-CHT, choline-induced depolarization, CHT with LV-to-AA double alanine mutation; series mostly up to 37 µM; inhibition: at the top concentration.
High affinity choline transporter 1 (Homo sapiens), sequence (Q9GZV3 whole entry, looked up): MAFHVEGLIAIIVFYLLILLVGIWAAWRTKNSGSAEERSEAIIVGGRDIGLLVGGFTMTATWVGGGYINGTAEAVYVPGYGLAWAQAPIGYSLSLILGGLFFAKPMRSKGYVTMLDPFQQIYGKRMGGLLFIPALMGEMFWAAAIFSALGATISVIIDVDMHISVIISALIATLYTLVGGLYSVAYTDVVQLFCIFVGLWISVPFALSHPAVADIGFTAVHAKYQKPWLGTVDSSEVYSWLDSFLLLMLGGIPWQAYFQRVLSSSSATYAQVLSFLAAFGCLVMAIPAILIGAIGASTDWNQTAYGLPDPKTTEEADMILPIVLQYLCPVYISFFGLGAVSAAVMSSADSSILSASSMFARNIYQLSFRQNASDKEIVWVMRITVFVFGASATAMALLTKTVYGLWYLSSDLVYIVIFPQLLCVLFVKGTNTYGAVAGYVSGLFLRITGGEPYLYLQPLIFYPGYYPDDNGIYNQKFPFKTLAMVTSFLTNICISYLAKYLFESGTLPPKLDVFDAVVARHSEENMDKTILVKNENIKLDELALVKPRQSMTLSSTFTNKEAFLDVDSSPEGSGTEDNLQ

SMILES | inhibition
Cc1cc(O)ccc1C1(c2ccc(O)cc2C)OC(=O)c2ccccc21 | 28.5% (inactive)
CCCCCCCCC[n+]1cccc2c3ccccc3ccc21 | 42.3% (inactive)
Cn1ncc2c(N3CCC(Cc4ccccc4)CC3)ncnc21 | 33.5% (inactive)
Cc1c(C)n(CCc2ccccc2)c2ncnc(NN)c12 | 28.7% (inactive)
O=C(NC1CC1)C1=C[C@H](c2ccc(Br)cc2)C[C@H](OCc2ccc(CO)cc2)O1 | 52.6% (inactive)
Cn1nc(C(F)(F)F)c(-c2ccccc2)c1NC(=O)c1ccco1 | 58.8% (inactive)
O=C(Nc1ccccc1Cl)C1CCCN(c2ncnc3c2nc2n3CCCCC2)C1 (configuration not stated) | 79.8% (inactive)
O=C(Nc1ccc(Cl)cn1)C1CCCN(c2ncnc3c2nc2n3CCCCC2)C1 (configuration not stated) | 53.9% (inactive)
O=C(N/N=C/c1cccc(Oc2ccccc2)c1)c1cccc(O)c1 | 25.8% (inactive)
O=c1cc(CN2CCN(c3ccccc3O)CC2)nc2sccn12 | 51.6% (inactive)
O=c1cc(CSc2nc3cc(Cl)ccc3o2)nc2sccn12 | 48.6% (inactive)
O=C(Cn1nc(C(F)(F)F)c2c1CCCC2)NC1CCCC1 | 15.2% (inactive)
O=C(Cn1nc(C(F)(F)F)cc1C1CC1)NCc1ccccc1F | 3.99% (inactive)
Clc1cccc(CNCCNCc2cccc(Cl)c2)c1 | 27.9% (inactive)
O=C(CSc1nnc(Cc2ccsc2)o1)c1ccccc1 | 45.5% (inactive)
CC(C)(C)OC(=O)NCCc1nnc(SCc2ccc(Cl)cc2)o1 | 24.7% (inactive)
CCOC(=O)c1[nH]c(C=O)c(C(=O)OCC)c1C | 38% (inactive)
O=C(CSc1nccn1-c1ccc(F)cc1)NCc1ccc(F)cc1 | 30.9% (inactive)
C=CCn1c(CSc2nc3ccccc3s2)nnc1SCC(=O)NCc1ccccc1 | 42.6% (inactive)
COc1ccc(-c2cc(C(=O)NCCCN3CCOCC3)c3cc(C(C)C)ccc3n2)cc1 | 29.7% (inactive)
CCN1CCN(C(=O)CCc2nc3ccccc3n2-c2ccccc2)CC1 | 64% (inactive)
Cc1nc2cc(C(=O)N3c4ccccc4CC3C)ccc2s1 (configuration not stated) | 45.4% (inactive)
CC(=O)c1cccc(OCC(=O)c2cc(C)n(-c3cc(C)on3)c2C)c1 | 24% (inactive)

SMILES | inhibition
N#C/C(=C\c1ccc(O)c(Br)c1)C(=O)NCc1ccccc1 | 24.4% (inactive)
COc1ccccc1NS(=O)(=O)c1ccc(O)c(C(=O)OCC(=O)c2ccc(Cl)cc2Cl)c1 | 5.73% (inactive)
Cc1c(Cl)cccc1NCC(=O)NN=C1CCCC1 | 48.2% (inactive)
Cc1nc(SC2CC(=O)N(c3cc(Cl)cc(Cl)c3)C2=O)nc2c1CCCC2 (configuration not stated) | 18.9% (inactive)
COc1ccc(OC)c(Cc2nnc(CCC(=O)N3CCN(C4CCCC4)CC3)o2)c1 | 50.6% (inactive)
Cc1cc(/C=N/NC(=O)C(=O)NCc2ccccn2)c(C)n1-c1ccccc1 | 59.3% (inactive)
CC(C)(C)c1cc(C(=O)N/N=C/c2ccc(F)cc2)n(-c2ccccc2)n1 | 37.8% (inactive)
Cc1ccc(S(=O)(=O)N/N=C/c2cc(Br)ccc2O)cc1 | 53.1% (inactive)
CCOC(=O)c1cc2c(s1)-c1c(C)cccc1OC2 | -5.26% (inactive)
Cc1ccccc1NC(=S)NNC(=O)c1ccncc1 | 1.63% (inactive)
COc1ccc(C(=O)NC(=S)NNC(=O)c2ccc(C)cc2)cc1 | 27.9% (inactive)
Cc1ccc(C)c(NC(=O)c2cccc(Oc3ccc([N+](=O)[O-])cc3Cl)c2)c1 | 29.1% (inactive)
O=C(Nc1ccc(F)cc1)N1CCN(CCc2ccccc2)CC1 | 32.2% (inactive)
C#CC[N+]1(CC#Cc2ccc(C)cc2)CCCCC1 | 63.6% (inactive)
Cc1ccc(C#CC[N+]2(C)CCCCC2)cc1 | 62.4% (inactive)
Cc1cn([C@H](C(=O)NCCCCCCCCCCC(=O)N2CCN(C(=O)OC(C)(C)C)CC2)[C@@H](C)O)nn1 | 38% (inactive)
O=C(CNC(=O)c1ccc(Cl)cc1Cl)OCC(=O)c1ccc2c(c1)OCCO2 | 56.5% (inactive)
CN(/N=C/c1cc(Cl)cc(Cl)c1O)C(=S)NC(C)(C)C | 19.2% (inactive)
COc1cc(CCCN2C(=O)C(=O)NC[C@H]2Cc2cccc3ccccc23)cc(OC)c1OC | 61.8% (inactive)
CC(NC(=O)Cc1ccc(S(=O)(=O)N2CCOCC2)s1)c1ccc(Cl)c(Cl)c1 (configuration not stated) | 36.9% (inactive)
CCOC(=O)c1ccc(NC(=O)c2ccc(C)c(S(=O)(=O)N3CCOCC3)c2)cc1 | 22.8% (inactive)
Cc1ccc(F)cc1NC(=O)c1ccc(NS(=O)(=O)c2ccc(Br)s2)cc1 | 64.1% (inactive)
O=S(=O)(Nc1nc2ccccc2s1)c1ccc(Cl)s1 | 27.1% (inactive)

SMILES | inhibition
O=C(Nc1ccccc1)c1nnn(Cc2ccccc2)c1NC(=O)C(F)(F)F | 45.3% (inactive)
O=C(O)CSc1cc(C(=O)c2ccccc2O)cn2c(=O)c3c(-c4ccccc4)csc3nc12 | 76.9% (inactive)
Cc1ccc(-c2csc3nc(SCC(=O)Nc4ccc(Cl)c(C(=O)O)c4)[nH]c(=O)c23)cc1 | 41.6% (inactive)
CCCc1cc(NCCN(C)C)n2c(nc3ccccc32)c1C#N | 47.7% (inactive)
O=S(=O)(Nc1nc2ccccc2nc1NCC1CCCO1)c1cc(Cl)ccc1Cl (configuration not stated) | 28.4% (inactive)
O=C(Nc1sc2c(c1C(=O)O)CCCC2)c1ccc(Cl)cc1 | 26.7% (inactive)
NC(=O)c1c(NC(=O)CN2C(=O)NC(Cc3ccccc3)C2=O)sc2c1CCC2 (configuration not stated) | 51.4% (inactive)
O=C(NC1CCCC1)C(c1cccnc1)N(CCc1ccccc1)C(=O)c1ccco1 (configuration not stated) | -5.07% (inactive)
CC1CCC(NC(=O)c2ccc(NC3=NC4CS(=O)(=O)CC4S3)cc2)CC1 (configuration not stated) | 54.4% (inactive)
CC1CCC(NC(=O)Cn2c3c(c(-c4ccccc4Cl)cc2=O)CCC3)CC1 (configuration not stated) | 44.9% (inactive)
NC(N)=Nc1nc(CCN2C(=O)c3ccccc3C2=O)cs1 | 59.8% (inactive)
CCN(CC)S(=O)(=O)c1cc(C(=O)N2CCc3ccccc32)ccc1Cl | 14.8% (inactive)
CC(C)n1c(O)c(N=NC(=O)CNC(=O)Cc2ccc(Cl)cc2)c2ccccc21 | 50.6% (inactive)
CCCCn1nc2cc(C(=O)NC3CCc4ccccc43)ccc2c1OCC (configuration not stated) | 48% (inactive)
O=C(Nc1ccc(S(=O)(=O)Nc2nccs2)cc1)c1c(F)c(F)c(F)c(F)c1F | 41.6% (inactive)
CC(Oc1ccc(Cl)cc1Cl)C(=O)Nc1ccc(S(=O)(=O)Nc2cnc3ccccc3n2)cc1 (configuration not stated) | 71.6% (inactive)
Cc1ccc(NC(=O)CN(C)C(=O)COC(=O)CNS(=O)(=O)c2ccc(Br)cc2Cl)cc1 | 62.6% (inactive)
O=C1C[C@H]2[C@H](CO)[C@@H](OC(=O)c3ccc(-c4ccccc4)cc3)C[C@H]2O1 | 47.8% (inactive)
O=C(Nc1ccc(S(=O)(=O)Nc2cnc3ccccc3n2)cc1)c1ccc(Cl)c([N+](=O)[O-])c1 | 39.5% (inactive)
CC1(C)C(C=C(Cl)Cl)C1C(=O)Nc1ccc(S(=O)(=O)Nc2ncccn2)cc1 (configuration not stated) | 48.7% (inactive)
CCC(Oc1ccccc1C)C(=O)Nc1ccc(S(=O)(=O)Nc2cc(C)on2)cc1 (configuration not stated) | 47.4% (inactive)
